Screening data as filed in PubChem.
GAA850 FXN act = frataxin GAA850 promoter activation; HEK293 lucGAA850 FXN promoter luciferase reporter, 24 h; percent of 10 µM SAHA response; AID 540364; 360,000 compounds, 0.56% hits; activation, % at 6 µM;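 active means activation above the average of all compounds screened plus 3 SD, cutoff fixed separately per campaign, cut at about 7.5% in these data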
Wnt act = Wnt/beta-catenin pathway activation | Wnt/beta-catenin reporter cell assay, activator, plate reader | 300,000 compounds, 1.2% hits | activation, % at 9.35 µM; in the data active means activation above about 30%, passing the limit was not always enough; inconclusive means no clear call, values can overlap the other calls
AHR act = human AHR activation. P35869. AHR-responsive luciferase reporter cells, luminescence. activation, % at 5 µM. 320,000 compounds, 2.5% hits; in the data active means activation above about 47%
MITF TRPM1 HTS = activators of MITF-driven TRPM1 promoter activity in SK-MEL-5 cells; 300,000 compounds, 0.75% hits; AID 588334; SK-MEL-5 TRPM1-promoter luciferase, 24 h; % of positive control, neutral wells = 0; activation, % at 12.5 µM;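 active means mean activation of at least 80% with every replicate also reaching 80%; inconclusive means mean reaches 80% but some replicate falls short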
esBAF inh = blocks esBAF chromatin remodeling in mouse ES cells | Bmi1-luciferase knock-in reporter, 24 h; 100% = twice the neutral-well signal | reporter increase, % at 12.5 µM | 350,000 compounds, 2% hits | AID 602393; in the data active means activation above about 40%; inconclusive means no clear call, values can overlap the other calls;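 further: a rise in the Bmi1 reporter signal indicates esBAF inhibition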
AHR act cf = human AHR activation, confirmation. shares compounds with AHR act. human cells, AHR-responsive luciferase reporter, luminescence. 2,300 compounds, 87% hits. activation, % at 9 µM. AID 2845; in the data active means activation above about 49%;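 further: HepG2 hepatoma cells carrying a DRE-driven firefly luciferase reporter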
PXR counter = PXR activation, counter-screen for AHR activators; shares compounds with AHR act; cell-based PXR reporter, luciferase luminescence; activation, % at 11.6 µM; 2,300 compounds, 88% hits; in the data active means activation above about 11%;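 further: human hepatoma DPX-2 cells expressing full-length human PXR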
Target sequence (O75469 whole entry, looked up): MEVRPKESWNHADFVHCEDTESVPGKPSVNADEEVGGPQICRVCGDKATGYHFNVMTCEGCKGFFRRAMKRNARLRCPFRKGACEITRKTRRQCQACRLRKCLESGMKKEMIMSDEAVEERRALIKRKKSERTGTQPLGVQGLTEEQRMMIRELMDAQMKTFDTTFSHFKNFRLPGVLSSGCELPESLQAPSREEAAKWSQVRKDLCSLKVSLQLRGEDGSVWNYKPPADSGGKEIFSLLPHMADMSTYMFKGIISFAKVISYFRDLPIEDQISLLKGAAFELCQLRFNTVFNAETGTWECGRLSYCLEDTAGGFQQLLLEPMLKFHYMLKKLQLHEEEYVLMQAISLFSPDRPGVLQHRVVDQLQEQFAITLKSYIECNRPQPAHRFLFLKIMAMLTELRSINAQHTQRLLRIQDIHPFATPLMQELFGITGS
Of the large screens only hits and unclear results are named; the others gave an inactive call (follow-up assays come after a bar, where shown). The list is not random: actives were taken first. Their share in the collection is about 4.2%.

CCC1CCCCN1CCCNC(=O)c1ccc2nc(N3CCC(C)CC3)sc2c1 (stereo unspecified)	esBAF inh 58
CCCN1C[C@@H](C)[C@H](OC)CN(C)C(=O)c2ccc(NC(=O)Nc3c(C)noc3C)cc2OC[C@H]1C	none (no result: GAA850 FXN act, Wnt act, AHR act, MITF TRPM1 HTS)
O=C(NCCCn1ccnc1)c1cc(Cl)cc(Cl)c1	AHR act 87.2 | AHR act cf 73.8 | PXR counter 21.5
CCOC(=O)N1CCN(c2ccc(C(C)=O)cc2F)CC1	none
COc1cc(NC(=O)C/C(C)=N/NC(=O)C2CCCCC2)c(OC)cc1Cl	AHR act 104.6 | AHR act cf inactive | PXR counter inactive
CO[C@@H]1CN(C)C(=O)c2cc(NC(=O)Nc3cccc(F)c3)ccc2OC[C@H](C)N(C(=O)Nc2c(C)noc2C)C[C@@H]1C	none (no result: GAA850 FXN act, Wnt act, AHR act, MITF TRPM1 HTS)
COc1ccccc1C(=O)NC(=S)/C=C1/N(C)c2ccccc2C1(C)C	AHR act 81.4 (no result: esBAF inh) | AHR act cf inactive | PXR counter 100.4
CCN1CCn2c3c(c4cc(Br)ccc42)CCCC31 (stereo unspecified)	AHR act 49 (no result: Wnt act)
C[C@H]1CN([C@@H](C)CO)C(=O)Cc2cc(NC(=O)Nc3ccc4c(c3)OCO4)ccc2O[C@@H]1CN(C)S(=O)(=O)c1ccccc1	none (no result: GAA850 FXN act, Wnt act, AHR act, MITF TRPM1 HTS)
O=C(O)c1ccc(NC(=O)c2ccccc2Br)c(NC(=O)c2ccccc2Br)c1	none (no result: MITF TRPM1 HTS)
O=c1[nH]c2ccccc2nc1/C=C/c1ccccc1	Wnt act inconclusive, AHR act 57 (no result: esBAF inh)
Cc1cc2nn(-c3cccc4ccccc34)nc2cc1N	AHR act 81.6 (no result: Wnt act) | AHR act cf 110.4 | PXR counter 21.0
COc1ccc(-c2ccc3c(c2)O[C@@H](CN(C)C(C)=O)[C@H](C)CN([C@@H](C)CO)S3(=O)=O)cc1	none (no result: GAA850 FXN act, Wnt act, AHR act, MITF TRPM1 HTS)
COc1cc(NC(=O)C/C(C)=N/NC(=O)C(=O)NC2CCCCC2)c(OC)cc1Cl	AHR act 96.6 (no result: esBAF inh) | AHR act cf inactive | PXR counter inactive
COc1ccc(NS(=O)(=O)c2ccc3oc(Nc4ccc5c(c4)OCCO5)nc3c2)cc1	AHR act 87.1 (no result: Wnt act) | AHR act cf 60.2 | PXR counter 19.0
Cc1c(C2(O)CCCCC2)[nH]c2ccc(C(F)(F)F)cc12	AHR act 80 | AHR act cf 81 | PXR counter 44
CSCCC1C(C#N)=C(N)Oc2n[nH]c(-c3cccs3)c21 (stereo unspecified)	none
Cc1ccc(S(=O)(=O)N(C)C[C@H]2Oc3c(NC(=O)C4CCOCC4)cccc3C(=O)N([C@H](C)CO)C[C@@H]2C)cc1	none (no result: GAA850 FXN act, Wnt act, AHR act, MITF TRPM1 HTS)
N#Cc1ccc(-c2ccc(C3Nc4ccccc4C(=O)N3O)o2)cc1 (stereo unspecified)	none
O=C(CSc1nc2ncc(Cl)cc2[nH]1)c1c[nH]c2ccccc12	AHR act 60 (no result: esBAF inh)
O=C(NNC(=O)c1cccs1)c1ccc(F)cc1	none
Nn1c(C2CCCCC2)nc2ccccc2c1=O	none
Fc1ccccc1C1CCN(Cc2nc(CC3CC3)no2)C1 (stereo unspecified)	Wnt act 44 (no result: esBAF inh)
Cc1ccc(N/N=C/C=C/c2ccco2)cc1	MITF TRPM1 HTS 99 (no result: esBAF inh)
COc1ccc(C(=O)Nc2nc3c(s2)Cc2cc(OC)ccc2-3)cc1	none (no result: Wnt act)
Cc1cccc2c1NC(=O)/C2=C\C(=O)c1cccs1	AHR act 84.2 (no result: Wnt act) | AHR act cf 112.8 | PXR counter 116.5
COc1ccc2cc(CCNC(=O)c3cc4ccccc4o3)c(=O)[nH]c2c1	none (no result: esBAF inh)
C[C@@H]1CN([C@@H](C)CO)S(=O)(=O)c2ccc(C#CC(C)(C)O)cc2O[C@H]1CN(C)CC1CCCC1	none (no result: GAA850 FXN act, Wnt act, AHR act, MITF TRPM1 HTS)
COCCNC(=O)c1cc2sccc2n1C	none (no result: esBAF inh)
CSc1nc(N)c2c3c(sc2n1)COC(C(C)C)C3 (stereo unspecified)	AHR act 96.6 (no result: Wnt act) | AHR act cf 109.5 | PXR counter 18.3
Cn1c(=O)cc(SCC(=O)N2CCN(c3ccccn3)CC2)c2ccccc21	AHR act 64
COc1cccc(S(=O)(=O)N2C[C@H](O)COC[C@H]3O[C@H](CC(=O)N4CCCCC4)CC[C@@H]32)c1	none (no result: GAA850 FXN act, Wnt act, AHR act, MITF TRPM1 HTS)
Cn1cnc(S(=O)(=O)N[C@H]2C=C[C@H](CC(=O)Nc3ccccc3)O[C@H]2CO)c1	none (no result: GAA850 FXN act, Wnt act, AHR act, MITF TRPM1 HTS)
O=C(C[C@H]1CC[C@H](NS(=O)(=O)c2ccccc2)[C@@H](CO)O1)NCc1ccc(Cl)c(Cl)c1	none (no result: GAA850 FXN act, Wnt act, AHR act, MITF TRPM1 HTS)
O=C(NCC[C@H]1CC[C@@H](NS(=O)(=O)c2ccc(Cl)cc2)[C@@H](CO)O1)c1ccc2c(c1)OCO2	none (no result: GAA850 FXN act, Wnt act, AHR act, MITF TRPM1 HTS)
O=C(C[C@H]1CC[C@H]2[C@@H](COC[C@H](O)CN2C(=O)Nc2cccc(F)c2)O1)NCc1ccccc1Cl	none (no result: GAA850 FXN act, Wnt act, AHR act, MITF TRPM1 HTS)
Cc1ccc(-c2ccc(/C=N/NC(N)=S)o2)cc1	Wnt act 58.0, AHR act 99.6 (no result: MITF TRPM1 HTS, esBAF inh) | AHR act cf 89.8 | PXR counter 13.1
CN(C)c1cccc(C(=O)n2cc(C(=O)c3cc(F)ccc3O)cn2)c1	AHR act 86.1, esBAF inh 51.8 (no result: Wnt act) | AHR act cf inactive | PXR counter 20.0
Cc1c(-c2ccccn2)c(=O)[nH]n1-c1ccc(F)cc1	AHR act 90.7 | AHR act cf 77.2 | PXR counter 11.0
C[C@H](CO)N1C[C@H](C)[C@H](CN(C)S(=O)(=O)c2ccc(Cl)cc2)OCCCC[C@H](C)Oc2ccc(NC(=O)Nc3cccc4ccccc34)cc2C1=O	none (no result: GAA850 FXN act, Wnt act, AHR act, MITF TRPM1 HTS)
COc1cc2c(cc1NC(=O)C(C)OC(=O)c1ccc(S(=O)(=O)Nc3ccccc3Cl)cc1)oc1ccccc12 (stereo unspecified)	AHR act 78 (no result: esBAF inh)
C[C@H]1CCCCO[C@H](CN(C)S(=O)(=O)c2ccc(F)cc2)[C@@H](C)CN([C@@H](C)CO)C(=O)c2cc(NS(=O)(=O)c3cccs3)ccc2O1	none (no result: GAA850 FXN act, Wnt act, AHR act, MITF TRPM1 HTS)
O=C(CN1CCCc2ccccc21)N/N=C/c1ccccc1O	AHR act 47 (no result: esBAF inh)
COc1ccc2nc(C)cc(N/N=C/c3ccccc3)c2c1	AHR act 142.2 (no result: Wnt act) | AHR act cf 95.6 | PXR counter inactive
C[C@H](CO)N1C[C@H](C)[C@@H](CN(C)Cc2ccc(-c3ccccc3)cc2)Oc2c(NC(=O)Nc3cccc4ccccc34)cccc2C1=O	none (no result: GAA850 FXN act, Wnt act, AHR act, MITF TRPM1 HTS)
COc1ccc(/C=N/NC(=O)c2cccc(NC(=O)c3ccccc3)c2)c(C(=O)O)c1OC	AHR act 112.9 (no result: Wnt act, esBAF inh) | AHR act cf 94.7 | PXR counter 12.6
COc1ccc(S(=O)(=O)Nc2ccccc2Cl)cc1NC(C)=O	none (no result: esBAF inh)
CCCNC(=O)N1C[C@H](O)COC[C@H]2O[C@H](CC(=O)N3CCCCC3)CC[C@@H]21	none (no result: GAA850 FXN act, Wnt act, AHR act, MITF TRPM1 HTS)
O=C(COC(=O)CC1CCCC1)Nc1cc2c(cc1Cl)C(=O)c1ccccc1C2=O	Wnt act 38.6, AHR act 117.4, esBAF inh 50.1 | AHR act cf 139.3 | PXR counter 16.5
CCOC(=O)c1c2ccc(OCC(=O)NN)cc2n2ccccc12	AHR act 86.1 (no result: esBAF inh) | AHR act cf 89.7 | PXR counter 11.7
C[C@H](CO)N1C[C@H](C)[C@H](CN(C)Cc2ccc3c(c2)OCO3)OCCCC[C@H](C)Oc2ccc(NS(=O)(=O)c3cccs3)cc2C1=O	none (no result: GAA850 FXN act, Wnt act, AHR act, MITF TRPM1 HTS)
